The experiment can be described thus: NCI Yeast Anticancer Drug Screen. Data for the mlh1 rad18 strain (AID 175). As to conditions: S. cerevisiae mlh1 rad18 strain growth inhibition, hits give high values. As for the experimental part:
Growth inhibition of yeast strains with defined genetic alterations is measured as a screen for potential anti-cancer activity. Selected strains with alterations in DNA damage repair or cell cycle control were exposed to compounds and growth inhibition was measured relative to vehicle treated controls. The strain used in this assay is mlh1 rad18

Setting [1] is: at 5.0 µM (retest, dose inferred, filed as 0.5).
[2] abbreviates: at 50.0 µM (retest, dose inferred, filed as 5.0).

This is part of a sample that, as a whole, favours compounds with a hit. Of some 79,000 tested, about 15% had one in any assay. The source made the active and inactive calls. Rule as the data show it: active = growth inhibition above about 70%; inactive = the rest.

On to `O=C(CCN1CCN(c2cccc(Cl)c2)CC1)N1CCc2c([nH]c3ccccc23)C1c1cccnc1` (configuration not stated), for which the growth inhibition reads like this: under setting [1], 23% (inactive); under setting [2], 23% (inactive); (at 50.0 µM) 89.7% (active).

`COc1ccc(NS(=O)(=O)c2ccc(F)cc2)cc1`: the growth inhibition is -15% (inactive) under setting [1], -18% (inactive) under setting [2] and 98.5% (active) (at 50.0 µM).

For the molecule `CN(C)c1ccc(C2(c3ccc(N(C)C)cc3)OC(=O)c3ccccc32)cc1`, the growth inhibition runs as follows: under setting [1], -9% (inactive); under setting [2], -40% (inactive); (at 50.0 µM) 38.9% (inactive).

For `CCCCN(CCCC)CC(O)c1cc(-c2ccc(Cl)cc2)nc2cc(C)ccc12` (configuration not stated), the growth inhibition is 33% (inactive) under setting [1], 98% (active) under setting [2] and 99.1% (active) (at 50.0 µM).

For the molecule `COc1ccc(C2c3cc4c(cc3OC(O)C2C)OCO4)c(OC)c1` (configuration not stated), the growth inhibition was -5% (inactive) under setting [1], 97% (active) under setting [2] and 87.5% (active) (at 50.0 µM).

Take `CC(O)(c1ccccc1)c1ccccc1S(=O)(=O)Nc1ccccc1` (configuration not stated): the growth inhibition is -2% (inactive) under setting [1], 98% (active) under setting [2] and 98.4% (active) (at 50.0 µM).

Turning to `Cc1ccc(S(=O)(=O)NC2(C=O)CCC(C(C)(C)C)CC2)cc1` (configuration not stated), the growth inhibition reads like this: under setting [1], 37% (inactive); under setting [2], 95% (active); (at 50.0 µM) 81% (active).

In the case of `c1ccc(C(CNCCN2CCCCCC2)C2CCCCC2)cc1` (configuration not stated), the growth inhibition is 18% (inactive) under setting [1], 23% (inactive) under setting [2] and 87.2% (active) (at 50.0 µM).

As to `[N-]=[N+]=CC(=O)c1ccc(C(=O)C=[N+]=[N-])cc1`, the growth inhibition under setting [1] was 11% (inactive), the growth inhibition under setting [2] is 95% (active) and the growth inhibition (at 50.0 µM) was 99.2% (active).

Regarding `CC(=O)Oc1c(C)cc(C)cc1Cc1cc(C(C)=O)cc(Cc2cc(C)cc(C)c2OC(C)=O)c1OC(C)=O`, the growth inhibition under setting [1] was 46% (inactive), the growth inhibition under setting [2] is 91% (active) and the growth inhibition (at 50.0 µM) is 92.5% (active).

On to `Cc1ccc(SCc2ccc(Cl)cc2Cl)nn1`, for which the growth inhibition is -3% (inactive) under setting [1], 78% (active) under setting [2] and 94% (active) (at 50.0 µM).

As to `C=C(CSCCCCCCCCCCCC)C(=O)O`, the growth inhibition was 99% (active) under setting [1], 97% (active) under setting [2] and 96.7% (active) (at 50.0 µM).

On to `O=C(CC(C(=O)O)c1c[nH]c2ccccc12)c1ccccc1` (configuration not stated), for which the growth inhibition under setting [1] was -4% (inactive), the growth inhibition under setting [2] was 1% (inactive) and the growth inhibition (at 50.0 µM) is -0.1% (inactive).

As to `Nc1nc(-c2cccnc2)nc(N)c1N=O`, the growth inhibition is 25% (inactive) under setting [1], 94% (active) under setting [2] and 79.1% (active) (at 50.0 µM).

The values are drawn from PubChem BioAssay (NCI).
